# Screening results (PubChem)
# NRP1-CendR mod: modulators of CendR peptide binding to human neuropilin-1. O14786. FAM-RPARPAR peptide binding to NRP-1, fluorescence polarization. inhibition, % at 25 µM. 360,000 tested, 0.85% active;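 active = inhibition or corrected inhibition above about 18%, plus a signal ratio from 0.5 to 1.5, limit read from the data, passing the limit was not always enough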
# Yeast superoxide: lowers age-related superoxide in aged yeast cells; S. cerevisiae aged cells, superoxide DHE fluorescence; active compounds read low; superoxide response (% of plate mean), % at 10 µM; 330,000 tested, 0.18% active; AID 2690;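 active = superoxide response under a set limit, about three screen SD below normal, cut at about 65% in these data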;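 note: yeast aged for seven days with compound at 30 °C before DHE staining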
# APOBEC3G inh: inhibitors of human APOBEC3G DNA deaminase; Q9HC16; recombinant A3G, ssDNA deamination FAM/TAMRA fluorescence; inhibition, % at 20 µM; 330,000 tested, 0.28% active; AID 493012;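 active = inhibition of at least 40% at 20 µM, with no more than 30% in the related APOBEC3A deaminase screen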
# M18AAP inhibitor: PfM18AAP enzyme inhibition; 290,000 tested, 1.2% active; inhibition, % at 7.35 µM; AID 1822; recombinant PfM18AAP, H-Glu-NHMec fluorogenic cleavage;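 active = inhibition above the campaign mean inhibition over all tested compounds plus 3 SD, cut at about 28% in these data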
# A3A deaminase: human APOBEC3A DNA deaminase inhibition; recombinant A3A, FAM/TAMRA ssDNA deamination fluorescence; inhibition, % at 20 µM; 330,000 tested, 0.41% active; AID 493011;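 active = at least 40% inhibition at 20 µM here, with at most 30% in a related deaminase screen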
# ALR H2O2 inh: human ALR oxidase inhibition via reduced H2O2; inhibition, % (no concentration beside the values); AID 485317; P55789; 290,000 tested, 3.8% active; purified ALR, DTT oxidation, H2O2 HRP-luminol luminescence;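 active = mean replicate inhibition above about 79%, with every replicate also reaching it, limit read from the data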
# Numbers stand for hits; 0 = inactive; ? = inconclusive; - = no result shown. Sampled rows, rich in hits. Any-hit rate of the full collection: about 5.2%.
SMILES,NRP1-CendR mod,Yeast superoxide,APOBEC3G inh,M18AAP inhibitor,A3A deaminase,ALR H2O2 inh
CSc1cccc(NC(=O)CCn2c(=O)c3cccn3c3cccnc32)c1,0,0,0,0,0,0
O=C(O)C(Oc1ccc2c(-c3ccccc3)cc(=O)oc2c1)c1ccccc1 (stereo not drawn),0,0,0,0,0,0
COc1ccccc1NC(=O)C(=O)Nc1ccccn1,0,0,0,0,0,0
Cn1c(=O)c(Nc2ccc(O)cc2)c2c3c(cccc31)C(=O)c1ccccc1-2,81,0,0,0,0,0
CO/N=C/NC(=O)N1OC[C@@H]2COc3ccc4ccccc4c3[C@@H]21,0,0,0,0,0,0
CC[C@@]1(c2ccccc2OC)C(=O)N(C(=O)OC)N1C(=O)OC,0,0,0,0,0,-
Cc1c(Nc2nc(-c3ccccc3)cs2)c(=O)n(-c2ccccc2)n1C,0,0,0,0,0,-
Cn1c(N2CCCCC2)cc(=O)n(C)c1=O,0,0,0,0,0,0
c1ccc(CSC2=NCCS2)cc1,0,0,0,0,0,0
Cc1scc(-c2n[nH]c(=S)n2C(C)c2ccccc2)c1C (stereo not drawn),0,0,0,0,0,83
COc1ccccc1OCC(=O)NCC(c1cccs1)N1CCOCC1 (stereo not drawn),24.9,0,0,0,0,0
O=C(CCN1CCN(c2ccc(Cl)cc2)CC1)Nc1nccs1,0,0,0,0,0,0
OCc1csc(=Nc2ccccc2)n1-c1ccccc1,0,0,0,0,0,99
Cc1ccc(-c2csc(Nc3ccccc3)[n+]2CCc2ccccc2)cc1,0,0,0,0,0,0
COc1ccccc1NS(=O)(=O)c1cc([N+](=O)[O-])ccc1N/N=C/c1c[nH]c2ccccc12,0,0,0,0,0,99
COC(=O)c1ccc(COC(=O)CSCC(=O)Nc2ccc(C)cc2C)cc1,0,0,0,-,0,-
CCC(c1n[nH]c(=S)n1-c1ccccc1)N(C)C (stereo not drawn),0,0,0,31,0,-
COc1ccc(NC2CC(=O)N(c3cccc([N+](=O)[O-])c3)C2=O)cc1 (stereo not drawn),0,0,0,0,0,89
CN(C)c1ccc(/C=N/NC(=O)c2ccco2)cc1,0,0,0,0,0,99
CCC(C)[C@H](NC(=O)Nc1ccccc1F)C(=O)OC (stereo partly drawn),22,0,0,0,0,0
COc1ccccc1NS(=O)(=O)c1ccc(O)c(C(=O)OCC(=O)Nc2ccccc2F)c1,0,0,0,0,0,0
NC1=NN=C(c2ccc3c(c2)OCCO3)CS1,0,0,0,0,0,99
Cc1c(Cl)c(C(=O)NNC(=S)Nc2ccc(F)cc2)nn1C,0,0,0,0,0,80.8
c1ccc2sc(N3CCN(Cc4nnnn4CC4CCCO4)CC3)nc2c1 (stereo not drawn),0,0,0,0,0,0
CCOC(=O)C(C)On1c(-c2ccccc2)nc2ccc([N+](=O)[O-])cc21 (stereo not drawn),0,0,0,0,0,97.2
SMILES,NRP1-CendR mod,Yeast superoxide,APOBEC3G inh,M18AAP inhibitor,A3A deaminase,ALR H2O2 inh
S=c1[nH]nc(COc2ccc(Cl)cc2)n1-c1ccc(Cl)cc1,0,0,0,0,0,85
O=C(/C=C/c1ccc(F)cc1)NC(=S)NNC(=O)c1cnccn1,0,0,0,0,0,-
Cc1cc(C(=O)NNc2ccc(Cl)cc2)no1,0,0,0,0,0,?
N=C(N)SCc1nc2ccccc2c(=O)n1-c1ccccc1,0,0,0,0,0,98
CCCn1c(SCC(=O)O)nc2ccccc21,0,0,0,0,0,0
CCN(CC)C(=O)CSC(Nc1ccc(F)cc1)=C(C#N)C#N,0,0,0,0,0,98.8
CCCNC(=O)c1ccc(N2CCC3(CC2)CC(c2ccccc2)=NO3)c([N+](=O)[O-])c1,0,0,0,0,0,0
Cc1cc([N+](=O)[O-])ccc1NC(=O)Nc1ccccc1F,0,0,0,0,0,-
NS(=O)(=O)c1cc(C(=O)OCC(=O)c2ccc3c(c2)OCCO3)ccc1Cl,0,0,0,0,0,-
O=C(O)C1C(c2ccccc2)C(C(=O)Oc2ccc(O)cc2)C1c1ccccc1 (stereo not drawn),0,0,0,0,0,94
Cc1ccc(O)c(CNc2cnc3ccccc3c2)c1,0,0,0,0,0,97.7
CCc1ccc(C(=O)COC(=O)CNC(=O)c2ccco2)cc1,0,0,0,0,0,0
C=CCn1c(=S)[nH]c2sc3c(c2c1=O)CCCC3,0,0,0,0,0,0
O=C(COc1cccnc1[N+](=O)[O-])c1ccc(Cl)s1,0,0,0,32,0,0
O=C(COc1ccc(S(=O)(=O)N2CCCC2)cc1Cl)NCc1ccco1,0,0,0,0,0,0
N#C/C(=C(/O)COc1ccccc1)c1nc2ccccc2s1,0,0,0,0,0,0
CCN1C[C@@H]2[C@@H]3C(=O)N(Cc4ccccc4)C(=O)[C@@H]3[C@](CC)(C1=O)N2C(=O)c1ccc(C(C)(C)C)cc1,26,-,-,-,-,-
Clc1ccccc1-c1nc(/C=N/N2CCOCC2)c2ccccn12,0,0,0,0,0,-
O=C(CSc1ccc(Cl)cc1)Nc1ccc(NC(=O)c2ccco2)cc1,0,0,0,0,0,99.6
COc1cc2[nH]c3c(=O)n(CCN4CCOCC4)cnc3c2cc1OC,0,0,0,0,0,0
CCOC(=O)C(NC(=O)CC(C)C)(Nc1sc(C)c(CC)c1C#N)C(F)(F)F (stereo not drawn),24,0,0,0,0,0
OC(CN1CCOCC1)CN(c1ccccc1)c1ccccc1 (stereo not drawn),0,0,0,0,0,99
Cc1nn(CC(=O)NCCc2ccc(Cl)cc2)c(C)c1[N+](=O)[O-],0,0,0,0,0,0
C=CCn1c(SCC(=O)c2ccc(OC)cc2)nnc1-c1ccc2c(c1)OCO2,0,0,0,0,0,98
O=C(CN1C2CCCC1CC(NC(=O)c1ccccc1)C2)Nc1ccccc1 (stereo not drawn),0,0,0,0,0,0
SMILES,NRP1-CendR mod,Yeast superoxide,APOBEC3G inh,M18AAP inhibitor,A3A deaminase,ALR H2O2 inh
Cc1cccc(C(=O)OC(C)C(=O)Nc2ccc(S(=O)(=O)N3CCCC3)cc2)c1O (stereo not drawn),0,0,0,-,0,0
O=C(c1cnn(C(=O)COc2ccc(Cl)cc2)c1)c1ccccc1O,0,0,0,30,0,0
COC(=O)c1cc(S(=O)(=O)N2c3ccccc3CC2C)cn1C (stereo not drawn),0,0,0,0,0,0
CC(C)CCOc1ccc(CO[C@@H]2[C@H]3OC(C)(C)O[C@H]3O[C@@H]2C(O)CO)cc1 (stereo partly drawn),0,0,0,0,0,86.6
O=C(O)CCc1ccc(-c2cccs2)n1NC(=O)c1cccs1,0,0,0,0,0,98.9
COc1cccc2c1OCC/C2=N\NC(=O)COc1ccc(C)cc1,0,0,0,0,0,0
Cc1c(N=C2SCC(=O)N2/N=C/c2ccccc2Cl)c(=O)n(-c2ccccc2)n1C,0,0,0,0,0,0
O=C(/C=C/c1ccc(O)c(O)c1)OC(Cc1ccc(O)c(O)c1)C(=O)O (stereo not drawn),0,0,0,89,0,99
